# PubChem BioAssay
# Active and inactive are the calls of the source.
# How the values were obtained:
# [1] = anti-His antibody binders, primary screen, artefact control for SMM control protein annotation, biochemical, small-molecule microarray, 635 nm fluorescence (AID 1128); conditions: anti-His Alexa647 antibody binding, higher = more signal;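 further: score merges feature fluorescence with signal-to-noise for each printed compound spot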
# [2] = system: Human papillomavirus type 1a E7 protein (residues 1-88); assay: HPV1a E7 small-molecule binders, primary screen, biochemical, small-molecule microarray, residues 1-88, 635 nm (AID 1129); conditions: small-molecule microarray binding, fluorescence 635 nm; higher = more signal
# [3] = target: Focal adhesion kinase 1 (Homo sapiens) (UniProt Q05397); assay: small-molecule microarray binders of FAK, primary screen, biochemical, 635/667 nm fluorescence, BSA, DTT (AID 1130); conditions: PTK2 binding, 635 nm fluorescence, higher = more signal;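 further: composite of spot emission at 667 nm and signal to noise over triplicate slides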
# Chain of Focal adhesion kinase 1 (Homo sapiens) (Q05397 whole entry, looked up): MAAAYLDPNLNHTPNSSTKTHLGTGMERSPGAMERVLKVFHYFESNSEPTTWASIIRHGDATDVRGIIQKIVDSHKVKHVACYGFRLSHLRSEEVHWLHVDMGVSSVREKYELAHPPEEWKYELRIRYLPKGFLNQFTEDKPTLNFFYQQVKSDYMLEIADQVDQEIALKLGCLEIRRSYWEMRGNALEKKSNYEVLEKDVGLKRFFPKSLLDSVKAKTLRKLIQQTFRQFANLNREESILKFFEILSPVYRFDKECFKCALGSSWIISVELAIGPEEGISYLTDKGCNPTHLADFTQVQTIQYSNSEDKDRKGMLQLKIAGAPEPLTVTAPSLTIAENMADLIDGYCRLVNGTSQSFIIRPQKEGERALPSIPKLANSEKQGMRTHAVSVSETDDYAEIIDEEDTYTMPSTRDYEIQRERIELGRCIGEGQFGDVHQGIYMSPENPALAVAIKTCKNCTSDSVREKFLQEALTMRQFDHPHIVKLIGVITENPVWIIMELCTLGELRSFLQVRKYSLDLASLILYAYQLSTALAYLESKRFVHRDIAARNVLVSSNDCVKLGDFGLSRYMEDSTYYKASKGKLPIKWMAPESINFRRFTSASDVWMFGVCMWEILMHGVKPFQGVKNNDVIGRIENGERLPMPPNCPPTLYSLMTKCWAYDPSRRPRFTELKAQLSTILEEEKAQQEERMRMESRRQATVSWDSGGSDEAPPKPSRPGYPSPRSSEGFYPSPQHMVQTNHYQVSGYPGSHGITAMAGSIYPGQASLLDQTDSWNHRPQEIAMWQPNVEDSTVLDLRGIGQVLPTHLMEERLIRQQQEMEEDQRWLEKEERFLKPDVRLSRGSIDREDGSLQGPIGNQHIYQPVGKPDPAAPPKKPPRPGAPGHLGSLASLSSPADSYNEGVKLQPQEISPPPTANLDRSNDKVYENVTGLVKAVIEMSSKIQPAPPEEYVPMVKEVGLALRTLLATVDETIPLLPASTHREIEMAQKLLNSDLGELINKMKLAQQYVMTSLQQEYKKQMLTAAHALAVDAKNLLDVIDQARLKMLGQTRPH
# [4] = system: Fibrinogen (Alexa647-labelled); assay: fibrinogen binders on compound microarrays, profiling panel, artefact control for SMM control-protein annotation, biochemical, small-molecule microarray, 635/667 nm fluorescence (AID 1131); conditions: fibrinogen-A647 binding fluorescence, higher = more signal;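 further: z-score merges 667 nm fluorescence with per-spot signal-to-noise over triplicate slides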
# [5] = target: Follistatin (Homo sapiens) (UniProt P19883); assay: follistatin binders on small-molecule microarrays, primary screen, biochemical, small-molecule microarray, 635/667 nm fluorescence (AID 1132); conditions: FST binding, 635 nm fluorescence, higher = more signal
# Chain of Follistatin (Homo sapiens) (P19883 whole entry, looked up): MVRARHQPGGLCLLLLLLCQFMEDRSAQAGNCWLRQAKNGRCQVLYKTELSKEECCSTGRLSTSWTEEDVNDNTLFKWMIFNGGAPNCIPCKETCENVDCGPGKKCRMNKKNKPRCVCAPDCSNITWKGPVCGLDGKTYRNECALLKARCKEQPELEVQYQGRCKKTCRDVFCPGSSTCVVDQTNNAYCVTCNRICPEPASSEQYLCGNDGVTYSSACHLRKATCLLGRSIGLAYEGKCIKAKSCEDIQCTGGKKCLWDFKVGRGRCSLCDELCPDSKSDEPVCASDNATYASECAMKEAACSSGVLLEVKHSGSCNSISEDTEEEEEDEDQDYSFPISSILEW
# [6] = target: Fibroblast growth factor 2 (Homo sapiens) (UniProt P09038); assay: FGF2 binders on small-molecule microarrays, primary screen, biochemical, small-molecule microarray, 635/667 nm fluorescence (AID 1133); conditions: small-molecule microarray binding, FGF2, fluorescence 635/667; higher = more signal
# Chain of Fibroblast growth factor 2 (Homo sapiens) (P09038 whole entry, looked up): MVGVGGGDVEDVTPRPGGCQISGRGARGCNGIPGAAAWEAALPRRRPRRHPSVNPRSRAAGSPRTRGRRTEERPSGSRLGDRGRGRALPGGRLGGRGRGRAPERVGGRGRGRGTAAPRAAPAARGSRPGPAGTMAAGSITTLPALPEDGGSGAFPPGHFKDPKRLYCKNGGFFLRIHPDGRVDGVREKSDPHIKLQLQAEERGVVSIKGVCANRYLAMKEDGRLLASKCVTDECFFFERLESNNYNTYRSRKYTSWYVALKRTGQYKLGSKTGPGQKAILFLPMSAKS
# [7] = mitochondrial membrane potential change in A549 cells, profiling panel, cell-based, JC-1 fluorescence, basal, 24 h, 100 nL (AID 1138); conditions: higher = more signal;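 further: A549 lung adenocarcinoma cells under basal conditions with no added stimulus; test concentration not given here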
# Lefty1 = Lefty1 binders on small-molecule microarrays, primary screen, biochemical, small-molecule microarray, 635/667 nm fluorescence (AID 1139); conditions: small-molecule microarray binding, fluorescence 635/667; higher = more signal
# [8] = system: wheat germ agglutinin (Triticum aestivum), Alexa647-labelled; assay: wheat germ agglutinin binders on compound microarrays, profiling panel, artefact control for SMM control-protein annotation, biochemical, small-molecule microarray, 635/667 nm fluorescence (AID 1140); conditions: WGA-A647 binding, 635 nm fluorescence, higher = more signal;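 further: score merges 667 nm feature emission with signal to noise over triplicate slides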
# [9] = target: Luciferin 4-monooxygenase (Photinus pyralis) (UniProt P08659); assay: firefly luciferase enzyme inhibitors, primary screen, biochemical, luminescence, purified enzyme, 2006 set (AID 1141); conditions: SteadyGlo luminescence, 30 min, higher = more signal, called active from +8 up or from −8 down;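 further: cell-free assay with purified firefly luciferase at 100 ng per well in PBS; test concentration not given here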
# Chain of Luciferin 4-monooxygenase (Photinus pyralis) (P08659 whole entry, looked up): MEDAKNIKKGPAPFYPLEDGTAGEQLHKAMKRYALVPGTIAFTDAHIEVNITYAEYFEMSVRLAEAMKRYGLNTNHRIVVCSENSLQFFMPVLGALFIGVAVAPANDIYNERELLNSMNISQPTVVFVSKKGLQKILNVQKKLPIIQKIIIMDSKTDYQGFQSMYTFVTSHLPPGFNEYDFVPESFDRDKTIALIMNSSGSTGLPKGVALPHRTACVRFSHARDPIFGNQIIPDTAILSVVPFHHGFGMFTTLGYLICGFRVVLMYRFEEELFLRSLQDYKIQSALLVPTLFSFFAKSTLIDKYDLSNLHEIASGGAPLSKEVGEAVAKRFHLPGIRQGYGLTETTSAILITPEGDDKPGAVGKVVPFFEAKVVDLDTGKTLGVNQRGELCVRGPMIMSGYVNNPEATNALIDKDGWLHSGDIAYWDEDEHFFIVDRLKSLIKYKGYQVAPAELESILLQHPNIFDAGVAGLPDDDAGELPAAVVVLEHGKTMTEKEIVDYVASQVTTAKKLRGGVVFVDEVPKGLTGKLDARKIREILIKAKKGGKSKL
SMILES,composite z-score [1],composite z-score [2],composite z-score [3],composite z-score [4],composite z-score [5],composite z-score [6],z-score [7],composite z-score (Lefty1),composite z-score [8],z-score [9]
O=C1OCC=C[C@H]2OC34C=CCN(CCN5CCOCC5)C(=O)[C@H]3N(CCCO)C(=O)[C@@H]4[C@@H]12 (stereo not given in full),0.314,0.323,0.574,0.38,0.216,-0.344,-0.798,0.606,0.114,-0.206 (inactive)
C=CCOC(=O)[C@H]1[C@@H]2C(=O)O[C@@H](c3ccccc3)[C@@H](c3ccccc3)N2[C@@H](c2ccc(OCCOC(=O)[C@H]3C[C@H]4C(=O)N[C@@H](CC(C)C)C(=O)N4[C@H]3c3ccc(O)cc3)cc2)[C@]12C(=O)Nc1ccc(I)cc12,0.756,0.937,0.798,0.839,1.19,1.55,-1.29,1.54,0.739,-2.02 (inactive)
CC(C)[C@@H](CO)NC(=O)[C@H]1[C@@H](c2ccccc2)N(c2ccccc2)O[C@@H]1C,0.398,-0.253,-0.168,0.0711,0.104,0.0808,0.204,0.216,0.149,-0.21 (inactive)
C=CCNC(=O)[C@H]1[C@@H]2C(=O)O[C@@H](c3ccccc3)[C@@H](c3ccccc3)N2[C@@H](c2ccc(OCCO)cc2)[C@]12C(=O)Nc1ccc(C#CC3=CCCCC3)cc12,0.354,1.09,-0.544,0.957,1.26,0.553,-0.801,0.937,0.494,0.098 (inactive)
C=CC[C@@]1(C(=O)N(C)C)N=C(c2ccc(OCCCO)cc2)O[C@@H]1c1ccccc1N=[N+]=[N-],3.01,1.22,0.489,0.776,1.28,0.26,0.857,0.406,1.33,-9.07 (active)
C=C(/C(=C/C[C@@H](OC(C)=O)c1ccc(OCCO)cc1)c1cnc2ccccc2c1)C(C)C,0.204,0.408,0.166,-0.59,1.1,0.757,1.04,0.806,0.983,-1.6 (inactive)
Cc1ccc(S[C@]2(C(=O)NC(C)C)CC(=O)N(Cc3ccccc3Cl)[C@@H]2c2ccc(CO)cc2I)cc1,3.21,0.164,-0.0745,0.628,0.237,-0.934,0.905,-0.658,0.648,-0.102 (inactive)
